Inconclusive results are not listed. Activity calls are given as the source filed them. Calls follow the shape of the dose curve; as a rule, active = well fitted inhibition curve with a large enough effect; inconclusive = small, poorly fitted or top-dose-only effect; inactive = flat fitted curve, though single readings scatter.
Assays:
Assay in all cases: qHTS profiling for inhibitors of Plasmodium falciparum proliferation (AID 504749); also: nearly all actives have a fitted effect of over 60% in size
CP260 = conditions: P. falciparum in erythrocytes, SYBR Green DNA, 72 h; series mostly up to 28.7 µM
Summary of the method: (§1)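 P. falciparum-infected erythrocytes (0.3% parasitemia, 2.5% hematocrit final) were exposed to compounds for 72 h at 37 C in 5% CO2, then lysed with SYBR Green buffer overnight at room temperature; parasite DNA fluorescence was normalized to artemisinin and DMSO controls.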

CP262 = conditions: P. falciparum in erythrocytes, SYBR Green DNA, 72 h; series mostly up to 28.7 µM
Summary of the method: as §1

CP265 = conditions: P. falciparum in erythrocytes, SYBR Green DNA, 72 h; series mostly up to 12.8 µM
Summary of the method: as §1

CP268 = conditions: P. falciparum in erythrocytes, SYBR Green DNA, 72 h; series mostly up to 28.7 µM
Summary of the method: as §1

CP269 = conditions: P. falciparum in erythrocytes, SYBR Green DNA, 72 h; series mostly up to 28.7 µM
Summary of the method: as §1

CP286 = conditions: P. falciparum in erythrocytes, SYBR Green DNA, 72 h; series mostly up to 28.7 µM
Summary of the method: as §1

CP291 = conditions: P. falciparum in erythrocytes, SYBR Green DNA, 72 h; series mostly up to 28.7 µM
Summary of the method: as §1

CP297 = conditions: P. falciparum in erythrocytes, SYBR Green DNA, 72 h; series mostly up to 28.7 µM
Summary of the method: as §1

CP305 = conditions: P. falciparum in erythrocytes, SYBR Green DNA, 72 h; series mostly up to 28.7 µM
Summary of the method: as §1

CP315 = conditions: P. falciparum in erythrocytes, SYBR Green DNA, 72 h; series mostly up to 28.7 µM
Summary of the method: as §1

CP325 = conditions: P. falciparum in erythrocytes, SYBR Green DNA, 72 h; series mostly up to 28.7 µM
Summary of the method: as §1

CP329 = conditions: P. falciparum in erythrocytes, SYBR Green DNA, 72 h; series mostly up to 28.7 µM
Summary of the method: as §1

CP335 = conditions: P. falciparum in erythrocytes, SYBR Green DNA, 72 h; series mostly up to 12.8 µM
Summary of the method: as §1

DFO2036 = conditions: P. falciparum in erythrocytes, SYBR Green DNA, 72 h; series mostly up to 28.7 µM
Summary of the method: as §1

DIV14 = conditions: P. falciparum in erythrocytes, SYBR Green DNA, 72 h; series mostly up to 28.7 µM
Summary of the method: as §1

DIV30 = conditions: P. falciparum in erythrocytes, SYBR Green DNA, 72 h; series mostly up to 28.7 µM
Summary of the method: as §1

Dd2 = conditions: P. falciparum in erythrocytes, SYBR Green DNA, 72 h; series mostly up to 28.7 µM
Summary of the method: as §1

ECU = conditions: P. falciparum in erythrocytes, SYBR Green DNA, 72 h; series mostly up to 28.7 µM
Summary of the method: as §1

FAB9 = conditions: P. falciparum in erythrocytes, SYBR Green DNA, 72 h; series mostly up to 28.7 µM
Summary of the method: as §1

GB4 = conditions: P. falciparum in erythrocytes, SYBR Green DNA, 72 h; series mostly up to 28.7 µM
Summary of the method: as §1

HB3 = conditions: P. falciparum in erythrocytes, SYBR Green DNA, 72 h; series mostly up to 28.7 µM
Summary of the method: as §1

ICS = conditions: P. falciparum in erythrocytes, SYBR Green DNA, 72 h; series mostly up to 28.7 µM
Summary of the method: as §1

JCK = conditions: P. falciparum in erythrocytes, SYBR Green DNA, 72 h; series mostly up to 28.7 µM
Summary of the method: as §1

N140 = conditions: P. falciparum in erythrocytes, SYBR Green DNA, 72 h; series mostly up to 28.7 µM
Summary of the method: as §1

P93_24 = conditions: P. falciparum in erythrocytes, SYBR Green DNA, 72 h; series mostly up to 28.7 µM
Summary of the method: as §1

P94_40 = conditions: P. falciparum in erythrocytes, SYBR Green DNA, 72 h; series mostly up to 28.7 µM
Summary of the method: as §1

PAD = conditions: P. falciparum in erythrocytes, SYBR Green DNA, 72 h; series mostly up to 28.7 µM
Summary of the method: as §1

PC26 = conditions: P. falciparum in erythrocytes, SYBR Green DNA, 72 h; series mostly up to 28.7 µM
Summary of the method: as §1

TAB109 = conditions: P. falciparum in erythrocytes, SYBR Green DNA, 72 h; series mostly up to 12.8 µM
Summary of the method: as §1

TAB113 = conditions: P. falciparum in erythrocytes, SYBR Green DNA, 72 h; series mostly up to 28.7 µM
Summary of the method: as §1

TAB165 = conditions: P. falciparum in erythrocytes, SYBR Green DNA, 72 h; series mostly up to 28.7 µM
Summary of the method: as §1

W2 = conditions: P. falciparum in erythrocytes, SYBR Green DNA, 72 h; series mostly up to 12.8 µM
Summary of the method: as §1

Measured: Potency
Potency is read from the fitted curve at half-maximal effect.

O=[As]O[As]=O (configuration not stated)
active: CP260 6.31 µM | CP265 12.6 µM | CP268 15.1 µM | CP269 6.01 µM | CP286 8.91 µM | CP291 6.75 µM | CP297 9.53 µM | CP305 8.49 µM | CP315 13.5 µM | CP325 6.75 µM | CP329 15.1 µM | CP335 7.57 µM | DFO2036 12.6 µM | DIV14 6.01 µM | DIV30 8.49 µM | Dd2 7.94 µM | ECU 8.91 µM | FAB9 11.2 µM | GB4 8.49 µM | HB3 11.2 µM | ICS 7.08 µM | JCK 11.2 µM | N140 7.94 µM | P93_24 5.01 µM | P94_40 7.08 µM | PAD 8.91 µM | PC26 15.1 µM | TAB109 7.08 µM | TAB113 7.94 µM | TAB165 6.31 µM | W2 4.26 µM
inactive: CP262

— PubChem BioAssay (NCATS)
